Measured values reported in PubChem BioAssay AID463190 (Sanford-Burnham Center for Chemical Genomics, 2010).
Screen size: about 330,000 compounds; about 7,300 (2.2%) were called active.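 Rule for the calls: active = inhibition of at least 40%; inactive = the rest.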 For the sample, actives were picked, then their nearest neighbours and some compounds at random.

Assay: growth inhibitors of tim10-1 mutant yeast, primary screen, luminescence, uHTS (AID 463190);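 note: mutant grown at 25 °C; 0% = DMSO wells with yeast and 100% = wells holding no yeast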
Conditions: S. cerevisiae tim10-1 ts strain growth, BacTiter-Glo, 24 h; at 20 µM; stronger effect = higher value

| Compound | inhibition |
| --- | --- |
| CCOC(=O)c1ccc(NC(=O)CS(=O)(=O)c2cn(CC)c3ccccc23)cc1 | 14.8% (inactive) |
| CCN1C(=O)[C@@H]2[C@@H](c3ccc(-c4cccc(Cl)c4)cc3)N3CCC[C@@]3(C(=O)OC)[C@@H]2C1=O | 30.1% (inactive) |
| Cc1cccn2c(=O)c3cc(C(=O)NC4CCCCC4)sc3nc12 | 19.7% (inactive) |
| CCOC(=O)Cn1c(O)c(N=NC(=O)CNC(=O)Cc2ccccc2)c2ccccc21 | -11.5% (inactive) |
| Cn1cc(/C=C/C(=O)N2CCCC(C(=O)c3ccc(C(F)(F)F)cc3)C2)cn1 (stereo not given) | 24.9% (inactive) |
| COC(=O)CSc1snnc1-c1ccc(Cl)c(Cl)c1 | 47.3% (active) |
| CCC(=O)N1CCc2cc(S(=O)(=O)CCC(=O)N3CCN(c4ccccc4F)CC3)ccc21 | 22% (inactive) |
| Cc1ccc2nc(NCCCNC(=O)c3cnccn3)c(C#N)cc2c1 | 8.4% (inactive) |
| Cc1cc(C)n(Cc2cnc(N3CCOCC3)s2)n1 | 10.6% (inactive) |
| Cc1cc(C)cc(NC(=O)c2cccc(NC(=O)C3C4CC5OC(=O)C3C5C4)c2)c1 (stereo not given) | 4.38% (inactive) |
| O=C(Nc1ccon1)c1nc[nH]c1C(=O)NCc1ccccc1 | 7.98% (inactive) |
| Cc1ccccc1NC(=S)NC(=O)Cc1ccc(Cl)cc1 | 22.6% (inactive) |
| O=C(CSc1ccc(C(F)(F)F)cc1[N+](=O)[O-])NCCOc1ccccc1 | 8.09% (inactive) |
| Cc1ccc(NC(=O)NC(=O)N(C2CCCCC2)S(=O)(=O)c2ccccc2)cc1 | 13.6% (inactive) |
| COc1ccc(C)cc1Nc1nc(C)nc2c1oc1ccccc12 | 40.7% (active) |
| Cc1ccc2c(c1)c1ncn(CCC3=CCCCC3)c(=O)c1n2C | 22.5% (inactive) |
| COc1ccc(C(=O)N2CC3(C)CC2CC(C)(C)C3)cc1OC (stereo not given) | 19.6% (inactive) |
| COc1ccc(C(C(=O)NC2CCCCC2)N(C(=O)Cc2c[nH]c3ccccc23)c2ccccc2)cc1OC (stereo not given) | 13.4% (inactive) |
| CC(C)CNC(=S)Nc1ccc(F)cc1 | 0.34% (inactive) |
| NC(=O)N/N=C\c1cccs1 | -3.46% (inactive) |

| Compound | inhibition |
| --- | --- |
| CCn1nc(C(=O)NNS(=O)(=O)c2cc(/C=C/C(=O)O)cc(OC)c2OC)c2ccccc2c1=O | -3.64% (inactive) |
| CN(C(=O)CSc1nnc(C2CC2)n1C)C1CCCc2ccccc21 (stereo not given) | -15.4% (inactive) |
| CC(=O)Oc1ccc2c(c1)C(=O)c1ccccc1C2=O | 52.2% (active) |
| O=[N+]([O-])c1ccc2c(c1)Nc1nc3ccccc3nc1N2 | 60.5% (active) |
| O=C(CCCC(=O)N(CC(=O)NC1CCCC1)Cc1ccccc1Cl)Nc1ccccn1 | 14.9% (inactive) |
| NC(=O)CC[C@@H]1NC(=O)[C@H](CO)NC(=O)c2cc([N+](=O)[O-])cc(I)c2NCC[C@@H](C(N)=O)NC1=O | -26.8% (inactive) |
| Cc1nc(-c2ccc(Cl)cc2)sc1C(=O)CBr | 50.9% (active) |
| CC(=O)NCCC(=O)Nc1nc(-c2ccc3c(c2)OCCO3)cs1 | 4.76% (inactive) |
| CCOc1ccc(C(C)NC(=O)CN2C(=O)NC3(CCCCC3)C2=O)cc1OCC (stereo not given) | 0.453% (inactive) |
| Cn1c(=O)c2c(ncn2CC(COCc2ccccc2Cl)OCc2ccccc2Cl)n(C)c1=O (stereo not given) | 19.9% (inactive) |
| CCc1ccc(C(=O)NC(=S)Nc2ccccc2N2CCOCC2)cc1 | 40.2% (active) |
| COc1ccccc1/C=C/C(=O)NC1CC2CCC1C2 (stereo not given) | 19.5% (inactive) |
| COc1ccc(C(=O)NC(=S)N2CCNC(=O)C2CC(=O)OC(C)C)cc1 (stereo not given) | -10.3% (inactive) |
| c1ccc(Cc2ccc(OCCn3ccnc3)cc2)cc1 | -1.87% (inactive) |
| CCC(C)(C)n1nnnc1C(c1cccs1)N1CCN(c2nc3ccccc3s2)CC1 (stereo not given) | 36.1% (inactive) |
| S=C(NCc1ccc(Cl)cc1)NC12CC3CC(CC(C3)C1)C2 | 51.4% (active) |
| CN(C)CCCN(C(=O)c1ccc(S(=O)(=O)N2CCCCCC2)cc1)c1nc2ccc(Br)cc2s1 | 26.2% (inactive) |
| COc1cccc2c1OCC1COc3c(c(=O)n(C)c(=O)n3C)C21 (stereo not given) | -6.86% (inactive) |
| COc1cc(NC(=O)C2CCN(c3cnccn3)CC2)cc(OC)c1 | 18.5% (inactive) |
| COc1ccc(S(=O)(=O)/N=C2\C=C(NS(=O)(=O)c3ccccc3)C(=O)c3ccccc32)cc1 | 31.1% (inactive) |

| Compound | inhibition |
| --- | --- |
| CCOC(=O)c1sc(N)c(C#N)c1COC(=O)C1=COCCO1 | 9.07% (inactive) |
| Cc1ccc(C(=O)C(C)OC(=O)Cc2n[nH]c(=O)c3ccccc23)cc1C (stereo not given) | -2.29% (inactive) |
| Cc1ccccc1CC1(CO)CCCN(Cc2ccc3c(c2)OCCO3)C1 (stereo not given) | 8.67% (inactive) |
| Cc1ccccc1NC(=O)NCC1CCN(Cc2cccc(Cl)c2)CC1 | 4.31% (inactive) |
| COc1ccc(/C=C2/SC(=O)N(CCCCCC(=O)Nc3ccccc3C(=O)O)C2=S)cc1 | 40% (active) |
| Cc1cccc(NC(=O)C2CCCN(C(=O)Nc3ccc(F)cc3)C2)c1C (stereo not given) | -25.6% (inactive) |
| COc1ccccc1C1SCCN1C(=O)c1ccc([N+](=O)[O-])cc1 (stereo not given) | 41.9% (active) |
| CC(C)Sc1nnc([C@H](Cc2ccccc2)NC(=O)OC(C)(C)C)o1 | 15.3% (inactive) |
| O=C(Nc1ccccc1)O/N=C1\CCCCC1c1ccc([N+](=O)[O-])cc1[N+](=O)[O-] (stereo not given) | 24.7% (inactive) |
| O=C(c1ccc(S(=O)(=O)c2ccccc2)cc1)N1CCCCCC1 | 15.7% (inactive) |
| Cc1cc(N)n2nc(-c3ccc(C(C)(C)C)cc3)cc2n1 | 57% (active) |
| O=C(O)CCCCCCCCc1cn(CN2C(=O)c3ccccc3C2=O)nn1 | -13.2% (inactive) |
| Cc1ncc([N+](=O)[O-])n1CCOC(=O)c1ccc(Br)cc1 | 4.67% (inactive) |
| COc1ccc(CC(=O)N[C@@H]2c3cc(OC)c(OC)cc3C[C@H]2OCc2ccccc2)cc1 | 15.2% (inactive) |
| CCOC(=O)C1=C(c2ccccc2)NC(=O)NC1c1cc(OCC)c(O)c([N+](=O)[O-])c1 (stereo not given) | -5.37% (inactive) |
| Cc1cccc(-c2c(NC(=O)c3ccco3)oc3ccc(Cl)cc3c2=O)c1 | 7.38% (inactive) |
| Cc1cc(C)c(NC(=O)CN2C(=O)NC(Cc3ccccc3)C2=O)c(C)c1 (stereo not given) | -9.44% (inactive) |
| O=c1cnnc(Nc2ccccc2F)[nH]1 | -10.8% (inactive) |
| CCC(=O)c1cn(CCOc2ccccc2OC)c2ccccc12 | 4.25% (inactive) |
| CCCCCCC(=O)Nc1nc(C)c(-c2csc(Nc3cccc(OC)c3)n2)s1 | 14.8% (inactive) |
